Results from PubChem BioAssay (NCATS).
Inconclusive results are not listed. Entries that show only a call come without a potency. Calls of active or inactive are those of the source. Calls come from the whole dose curve; as a rule, active = well fitted curve in the direction sought with a large enough effect; inconclusive = small, poorly fitted or top-dose-only effect, or another doubt; inactive = no such curve, though single readings can be large; an effect the other way counts as inactive or inconclusive.

Tests used:
[1] = Quantitative High-Throughput drug screen in 47 multiple myeloma cell lines against the NCATS MIPE library collection: Delta47_JCRB cell viability assay (AID 1918925; note: nearly all actives have a fitted effect of over 45% in size; note: potency is the fitted concentration of half-maximal effect)
In short: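 Relative luminescence from CellTiter-Glo served as the viability signal, referenced to DMSO-treated (100%) and cell-free medium (0%) controls. Treatment lasted 48 hours at 37C with 500 cells per well.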

[2] = target: Luciferin 4-monooxygenase (Photinus pyralis) (UniProt P08659); assay: Primary firefly luciferase (FLuc) qHTS assay for identification of artifact compounds. (AID 1845220); note: nearly all actives have a fitted effect of over 60% in size
In short: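 FLuc 10 nM; luciferin 10 uM; ATP 10 uM; Tris-acetate pH 7.6, Mg-acetate 10 mM; 15 min RT preincubation; 5 min reaction; luminescence.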

[3] = Primary fluorescence-based thiol-reactive (MSTI) qHTS assay for identification of artifact compounds. (AID 1845221); note: nearly all actives have a fitted effect of over 65% in size; note: potency is the fitted concentration of half-maximal effect
In short: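 Curve-fitted percent inhibition (4-parameter Hill) derived from fluorescence, Ex 525/Em 598 nm, scaled with Acetyl-MSTI and MSTI; 1 h incubation at room temperature.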

[4] = test system: Nanoluciferase (engineered Oplophorus gracilirostris luciferase); assay: Primary Nanoluciferase (NLuc) qHTS assay for identification of artifact compounds. (AID 1845222);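 note: NLuc secreted into diluted conditioned medium of S16 cells; series mostly up to about 54 µM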
In short: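 NLuc from S16 cell medium (1:55) plus test compounds, 15 min, room temperature. Luminescence after Nano-Glo (1:100) addition, 5 min.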

[5] = Primary redox qHTS assay for identification of artifact compounds. (AID 1845223)
In short: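 Redox-cycling detection via DTT (250 uM final) oxidation coupled to Amplex Red (25 uM)/HRP (250 mU/mL) in HBSS. 15 min preincubation plus 30 min after DTT, room temperature. Ex/Em 525/598 nm; 4-parameter Hill fit against DMSO and 10 uM DA3003.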

[6] = target: Phospholipid hydroperoxide glutathione peroxidase GPX4 (Homo sapiens) (UniProt P36969); assay: Primary qHTS Assay for Inhibitors of Recombinant Selenoprotein Glutathione Peroxidase 4 (GPX4) (AID 1845192); note: nearly all actives have a fitted effect of over 65% in size; note: potency is the fitted concentration of half-maximal effect
In short: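 NADPH consumption followed by fluorescence at 340/450 nm, t=0 and after 15 min at room temperature. Reaction started with cumene hydroperoxide (0.5 mM final) after 30 min compound–GPX4 preincubation; final 200 nM GPX4, 100 nM GR, 1 mM GSH, 0.5 mM NADPH.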

[7] = Quantitative High-Throughput drug screen in 47 multiple myeloma cell lines against the NCATS MIPE library collection: FR4_PLB cell viability assay (AID 1918924; note: nearly all actives have a fitted effect of over 35% in size; note: potency is the fitted concentration of half-maximal effect)
In short: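 Approved and investigational drugs from MIPE 4.0 were added by pin tool to 500 cells per well. After 48 hours at 37C, ATP-based CellTiter-Glo luminescence indicated remaining viability.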

Sequence of Phospholipid hydroperoxide glutathione peroxidase GPX4 (Homo sapiens) (P36969 whole entry, looked up): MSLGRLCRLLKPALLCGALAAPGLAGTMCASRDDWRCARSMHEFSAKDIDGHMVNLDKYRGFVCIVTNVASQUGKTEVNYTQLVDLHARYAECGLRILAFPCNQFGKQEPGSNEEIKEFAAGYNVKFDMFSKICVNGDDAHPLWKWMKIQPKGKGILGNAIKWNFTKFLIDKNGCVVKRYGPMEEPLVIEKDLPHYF

## O=C(C=Cc1ccc(/C=C/C(=O)Nc2ccc(C3=NCCN3)cc2)cc1)Nc1ccc(C2=NCCN2)cc1
[1]
  Potency: inactive

## Cc1ccccc1C(C(=O)NC1CCCC1)N(C(=O)Cn1cnc2ccccc21)c1cccc(F)c1 (configuration not stated)
[1]
  Potency: 16.6 µM (active)

## CN(C)c1ccc(Nc2nc(N)n(C(=O)c3c(F)cccc3F)n2)cc1
[2]
  Potency: inactive
[3]
  Potency: 1.34 µM (active)
[4]
  outcome: inactive
[5]
  outcome: inactive
[1]
  Potency: 14.8 µM (active)

## OCCn1cc(-c2cnc3nnn(Cc4ccc5ncccc5c4)c3n2)cn1
[6]
  Potency: 14.3 µM (active)
[2]
  Potency: inactive
[3]
  Potency: inactive
[4]
  outcome: inactive
[7]
  Potency: inactive
[1]
  Potency: inactive

## CCC(=O)N[C@H]1CC[C@H](C(=O)N(C)c2ccc(-c3nc4ccccc4o3)cc2)C1
[6]
  Potency: inactive
[1]
  Potency: 8.33 µM (active)

## COc1ccc(-c2ccc3c(N4CCOCC4)nc(N4C[C@@H](C)O[C@@H](C)C4)nc3n2)cc1CO
[7]
  Potency: 469 nM (active)
[1]
  Potency: 0.296 µM (active)

## CCC(C)n1ncn(-c2ccc(N3CCN(c4ccc(OC[C@H]5CO[C@](Cn6cncn6)(c6ccc(Cl)cc6Cl)O5)cc4)CC3)cc2)c1=O (some centres not stated)
[6]
  Potency: inactive
[2]
  Potency: inactive
[3]
  Potency: inactive
[4]
  outcome: inactive
[1]
  Potency: inactive
